Laboratory results reported in PubChem BioAssay (NCI).
This is part of a sample that, as a whole, favours compounds with a hit. Of some 83,000 tested, about 20% had one in any assay.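 Treatment: one concentration, 48 hours, 96-well format. Scoring: percent growth, with anything below 10 considered active.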 Values without a mark were called inactive. The source made the active and inactive calls.

Columns and labels:
Assay in all cases: NCI-60 one-dose screen, 48 h (100 = growth as untreated, 0 = no growth, -100 = all killed)
Details in all cases: 10 µM unless noted
SR leukemia = test system: SR leukemia
RPMI-8226 leukemia = test system: RPMI-8226 leukemia
OVCAR-8 ovarian = test system: OVCAR-8 ovarian
OVCAR-5 ovarian = test system: OVCAR-5 ovarian
OVCAR-4 ovarian = test system: OVCAR-4 ovarian
SK-OV-3 ovarian = test system: SK-OV-3 ovarian
IGROV1 ovarian = test system: IGROV1 ovarian
OVCAR-3 ovarian = test system: OVCAR-3 ovarian
HS 578T breast = test system: HS 578T breast
NCI/ADR-RES ovarian = test system: NCI/ADR-RES ovarian
T-47D breast = test system: T-47D breast
BT-549 breast = test system: BT-549 breast
MDA-MB-435 melanoma = test system: MDA-MB-435 melanoma
SW-620 colon = test system: SW-620 colon
MCF7 breast = test system: MCF7 breast
HCT-116 colon = test system: HCT-116 colon
HCC-2998 colon = test system: HCC-2998 colon
KM12 colon = test system: KM12 colon

Structure (SMILES)	growth (SR leukemia)	growth (RPMI-8226 leukemia)	growth (OVCAR-8 ovarian)	growth (OVCAR-5 ovarian)	growth (OVCAR-4 ovarian)	growth (SK-OV-3 ovarian)	growth (IGROV1 ovarian)	growth (OVCAR-3 ovarian)	growth (HS 578T breast)	growth (NCI/ADR-RES ovarian)	growth (T-47D breast)	growth (BT-549 breast)	growth (MDA-MB-435 melanoma)	growth (SW-620 colon)	growth (MCF7 breast)	growth (HCT-116 colon)	growth (HCC-2998 colon)	growth (KM12 colon)
O=[N+]([O-])c1cccc(-c2nc3sccn3c2-c2ccnc(NCCCNS(=O)(=O)c3ccc(Cl)cc3)n2)c1	60.7%	16.2%	20%	112%	17.5%	96.5%	43.3%	44.5%	81.2%	12.6%	6.46% (active)	30.2%	33.4%	90.1%	33.2%	53.3%	116%	39.2%
COc1cc2c(=O)n(C3CCCCCC3)c3c4cc[nH]c4ncc3c2cc1OC	16.3%	66.4%	83.4%	76.2%	93.4%	82.3%	57.3%	89.1%	42.4%	89.1%	84.8%	52.3%	86.9%	70.8%	49.9%	72.6%	117%	24.4%
O=c1ccn(C2CC(O)C(O)C(CO)O2)c(=O)[nH]1 (stereo unspecified)	123%	85.7%	116%	108%	108%	114%	118%	123%	120%	113%	102%	114%	116%	114%	97.4%	107%	117%	121%
O=C1NN(C(=O)c2ccc(Cl)cc2)C(c2ccccc2)=N/C1=C\c1ccc(F)cc1	80.2%	60.3%	86.6%	88.8%	99.1%	97.4%	87.6%	98.7%	95.2%	66.7%	80.7%	78.9%	91.5%	42.5%	98.2%	62.9%	95.3%	59.1%
O=C(Nc1ccc(Cl)c(Cl)c1)NS(=O)(=O)c1cnccc1Oc1ccc(F)cc1	51.2%	-40.7% (active)	55.4%	82.7%	52%	88.7%	71.7%	8.22% (active)	86%	53.3%	-0.777% (active)	93.7%	86.8%	65.3%	58.6%	41.3%	76.7%	48.7%
COc1ccc(-c2nc(-c3nc4cc(C)c(C)cc4[nH]3)cc3c2[nH]c2ccccc23)cc1	-43.7% (active)	-26.3% (active)	36.9%	77.6%	60.6%	109%	66.9%	-4% (active)	56.9%	41.7%	52.1%	70.9%	49.2%	77.3%	39.1%	18.1%	16.6%	44.2%
O=C1c2c(c3c4ccccc4n(CCCCCCBr)c3c3[nH]c4ccccc4c23)C(=O)N1O	6.48% (active)	1.01% (active)	0.342% (active)	19.8%	7.84% (active)	3.04% (active)	-5.71% (active)	15%	50.3%	9.64% (active)	4.32% (active)	-3.13% (active)	0.62% (active)	15.1%	2.38% (active)	6.41% (active)	18.3%	10.8%
COc1ccc(/C=C2\Oc3cc(OCCCN4CCCC4)ccc3C2=O)c(OC)c1	-26.5% (active)	66.9%	80%	100%	90.3%	110%	88.2%	97.4%	94.5%	91%	99%	95.4%	97%	33.5%	44.4%	10.6%	86.3%	67.1%
S=c1[nH]nc(-c2cc3ccc2CCc2ccc(cc2)CC3)n1-c1ccccc1	96.6%	94.5%	102%	103%	83.1%	111%	100%	104%	116%	99.8%	89.1%	108%	93.3%	97.5%	85.3%	88.1%	113%	98.2%
COc1ccncc1S(=O)(=O)NC(=O)Nc1ccc(Cl)c(Cl)c1	74.8%	46.2%	97.8%	89.6%	95.7%	114%	82.7%	90%	93.9%	89.8%	78.1%	111%	100%	99.6%	105%	91.7%	101%	91.9%
COc1cc(/C=C/C(=O)/C=C/c2cc(OC)c3c(c2)OCO3)cc2c1OCO2	33.6%	-10.5% (active)	95.4%	107%	104%	86.6%	90.3%	34.6%	103%	91.2%	88.6%	84.3%	-21.2% (active)	11.5%	19.8%	-93.9% (active)	14.6%	-17.1% (active)
O=C(Nc1ccncc1)C(=O)c1cn(S(=O)(=O)c2ccc(Cl)cc2)c2ccccc12	28.3%	31.4%	42.5%	64.7%	49%	91.7%	39.7%	-22.3% (active)	13.5%	-4.89% (active)	41.2%	39.2%	0.272% (active)	10.4%	16.8%	15.3%	54.7%	19.8%
CCOC(=O)c1cc(C(=O)c2cc(OC)c(OC)c(OC)c2)n2c1ccc1ccccc12	10.8%	11.2%	32.7%	46.5%	40.8%	34.7%	31.4%	-17.3% (active)	11.6%	18%	11.1%	66.9%	-54.6% (active)	18.8%	12.1%	25.8%	69.5%	28.5%
CC(C)C(C(=O)NCCN1CCOCC1)N1C(=O)/C(=C/c2ccc(Br)cc2)SC1=S (stereo unspecified)	111%	98%	108%	102%	105%	112%	108%	104%	95.1%	96.7%	94.1%	99%	101%	102%	95.3%	94.8%	107%	99.7%
COc1ccc(-c2nc(/C=C3/C(=O)Nc4ccc(F)cc43)c3ccccn23)cc1	79.1%	93.3%	98.5%	133%	101%	117%	87.4%	114%	118%	111%	100%	104%	113%	87.7%	48.7%	62%	104%	102%
Cc1ccc(/C=C2\CN(C(=O)CCN3CCC(=NO)CC3)C/C(=C\c3ccc(C)cc3)C2=O)cc1	-0.19% (active)	-9.83% (active)	20.4%	-8.32% (active)	20.9%	87.8%	-14% (active)	8.71% (active)	6.55% (active)	14.6%	16.4%	11.2%	-39.8% (active)	-34.1% (active)	-3.62% (active)	-74.5% (active)	-70.7% (active)	-75.3% (active)
COc1cc(C2NN=C3c4ccccc4CCC32)cc(OC)c1OC (stereo unspecified)	61.1%	5.35% (active)	70.3%	95.8%	71.1%	69%	26.1%	71.2%	71.4%	79.4%	39.3%	103%	96.9%	93.9%	42.7%	74.8%	110%	80.4%
